Reference: the supplement of paper PMC7366291
Where a name gives a salt, the structure may show the parent alone.

The molecules below were run on Danio rerio Tg(wt1b:EGFP) embryo, pronephros (assay: fraction of imaged embryos annotated as normal kidney; higher = less nephrotoxic; extreme values may be limits of the assay). Conditions: 25 µM; exposure: 24-48 hpf.
Summary of the method: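 Embryos of the Tg(wt1b:EGFP) zebrafish line were dechorionated and held in 12-well plates with 25 μM compound in 0.5% DMSO and 5 mM HEPES-buffered E3 containing 0.003% PTU, from 24 to 48 hpf at 28.5°C. Larvae were then anaesthetised with tricaine, set dorsal side up in agarose-filled 96-well plates, and their pronephroi imaged by widefield fluorescence at 470 nm over 10 z-slices. Each value is the fraction of embryos per treatment placed in the normal-kidney category after manual annotation of maximum projections.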

| SMILES | fraction of imaged embryos annotated as normal kidney |
| --- | --- |
| CN(C)CCC=C1c2ccccc2C=Cc2ccccc21 [Cyclobenzaprine hydrochloride] | 0.833 |
| CC(NCCC(c1ccccc1)c1ccccc1)c1ccccc1 (centres undefined) [Fendiline hydrochloride] | 0.727 |
| c1ccc2c(c1)CCCC2C1=NCCN1 (centres undefined) [Tetrahydrozoline hydrochloride] | 1 |
| C=CC(N)CCC(=O)O (centres undefined) [Vigabatrin hydrochloride] | 0.917 |
| O=c1n(CCCN2CCN(c3cccc(Cl)c3)CC2)nc2ccccn12 [Trazodone hydrochloride] | 1 |
| CCOC(=O)C(C)(C)Oc1ccc(Cl)cc1 [Clofibrate] | 0 |
| CCC(NC(C)C)C(O)c1ccc(O)c(O)c1 (centres undefined) [Isoetharine mesylate salt] | 0.75 |
| CN1CCC(=C2c3ccccc3CCc3cccnc32)CC1 [Azatadine maleate] | 1 |
| COc1ccccc1OCC(O)CO (centres undefined) [Guaifenesin] | 0.917 |
| CCOC(=O)n1ccn(C)c1=S [Carbimazole] | 0.667 |
| CC(=O)OCC(=O)[C@@]1(O)CC[C@H]2[C@@H]3CCC4=CC(=O)CC[C@]4(C)[C@H]3[C@@H](O)C[C@@]21C [Cortisol acetate] | 0.25 |
| COc1cc(NS(=O)(=O)c2ccc(N)cc2)nc(OC)n1 [Sulfadimethoxine] | 1 |
| CCN1CCN(C(=O)N[C@@H](C(=O)N[C@@H]2C(=O)N3[C@@H]2SC(C)(C)[C@@H]3C(=O)O)c2ccccc2)C(=O)C1=O [Piperacillin sodium salt] | 0.667 |
| COc1ccc([C@@H]2CC(=O)c3c(O)cc(O[C@@H]4O[C@H](CO[C@@H]5O[C@@H](C)[C@H](O)[C@@H](O)[C@H]5O)[C@@H](O)[C@H](O)[C@H]4O)cc3O2)cc1O [Hesperidin] | 0.917 |
